This experiment deals with furin, P09958. Briefly: furin cleavage Z-score vs untreated control; higher = more cleavage, active = 3.5 or more, inactive = 1 or less, 8 variable residues between constant flanks. In short, it runs like this:
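Peptides 8 residues long, fused to a cDNA oligonucleotide, were fixed to magnetic beads by the N-terminus and exposed to purified furin. The 0.01 ml reactions contained 50 mM HEPES pH 7.5 with CaCl2 and NaCl at 1:10 enzyme:substrate and ran 7.5, 15 or 30 min. For the cleavage Z-score, log counts of sequenced released DNA were compared with furin-free reactions, lowess-adjusted and scaled by median absolute deviation.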

Some of the results follow. No count for the full screen is at hand.

furin, P09958, sequence (P09958 whole entry, the tested form may be a part): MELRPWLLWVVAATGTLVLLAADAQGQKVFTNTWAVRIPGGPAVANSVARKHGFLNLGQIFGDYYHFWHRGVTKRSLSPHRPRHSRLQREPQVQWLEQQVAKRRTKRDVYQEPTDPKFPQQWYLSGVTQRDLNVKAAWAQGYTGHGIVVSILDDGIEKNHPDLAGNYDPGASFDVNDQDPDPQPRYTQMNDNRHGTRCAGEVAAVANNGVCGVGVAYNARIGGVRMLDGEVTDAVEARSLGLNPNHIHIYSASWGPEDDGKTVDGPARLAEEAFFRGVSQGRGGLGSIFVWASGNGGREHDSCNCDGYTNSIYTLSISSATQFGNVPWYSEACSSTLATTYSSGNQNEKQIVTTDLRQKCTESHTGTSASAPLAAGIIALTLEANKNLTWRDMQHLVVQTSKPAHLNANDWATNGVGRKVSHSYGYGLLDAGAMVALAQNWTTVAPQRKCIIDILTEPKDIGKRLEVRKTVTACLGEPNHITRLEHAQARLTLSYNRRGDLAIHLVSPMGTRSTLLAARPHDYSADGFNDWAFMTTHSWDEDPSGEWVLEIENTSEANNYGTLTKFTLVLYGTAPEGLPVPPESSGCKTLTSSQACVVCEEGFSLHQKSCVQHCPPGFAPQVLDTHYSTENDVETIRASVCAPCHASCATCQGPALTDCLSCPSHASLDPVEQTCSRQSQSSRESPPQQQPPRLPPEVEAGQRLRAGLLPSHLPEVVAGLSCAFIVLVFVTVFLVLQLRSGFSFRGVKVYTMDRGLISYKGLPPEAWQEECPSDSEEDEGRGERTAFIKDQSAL

As for CAEISVPAEIAGNASASA [HC1294], the “furin cleavage Z-score” value reads like this: (7.5 min) -0.695 (inactive); (15 min) -1.61 (inactive); (30 min) -1.39 (inactive).

For the sequence CASTFCSAHLAGNASASA [HC2507], the “furin cleavage Z-score” value by setting is: (7.5 min) -0.833 (inactive); (15 min) -0.376 (inactive); (30 min) -0.904 (inactive).

With CAQLEVVTSTAGNASASA [HC2282], the “furin cleavage Z-score” value was 0.398 (inactive) (7.5 min), 1.61 (15 min) and 0.854 (inactive) (30 min).

As for CAYLYGVGSSAGNASASA [HC511], the “furin cleavage Z-score” value reads like this: (7.5 min) 0.568 (inactive); (15 min) -0.0293 (inactive); (30 min) 0.0874 (inactive).

On to CASRRRMKRVAGNASASA [FS-1167], for which the “furin cleavage Z-score” value reads like this: (7.5 min) 11 (active); (15 min) 12 (active); (30 min) 9.11 (active).

On to CASRRRTRRPAGNASASA [FS-873], for which the “furin cleavage Z-score” value runs as follows: (7.5 min) 0.729 (inactive); (15 min) 0.54 (inactive); (30 min) 0.884 (inactive).

In the case of CAAPPRARRHAGNASASA [FS-975], the “furin cleavage Z-score” value is 8.59 (active) (7.5 min), 9.67 (active) (15 min) and 6.85 (active) (30 min).

CASRRRFYRPAGNASASA [FS-506]: the “furin cleavage Z-score” value (7.5 min) is -1.15 (inactive), the “furin cleavage Z-score” value (15 min) is 0.235 (inactive) and the “furin cleavage Z-score” value (30 min) is -2.19 (inactive).

For the sequence CASRRRARRHAGNASASA [FS-1416], the “furin cleavage Z-score” value (7.5 min) is 7.59 (active), the “furin cleavage Z-score” value (15 min) is 6.18 (active) and the “furin cleavage Z-score” value (30 min) was 7.01 (active).

For CAARKMIGGHAGNASASA [HC623], the “furin cleavage Z-score” value (7.5 min) is 0.0211 (inactive), the “furin cleavage Z-score” value (15 min) is 1.66 and the “furin cleavage Z-score” value (30 min) came to 1.13.

Consider CAPPLRAWRHAGNASASA [HC1618], for which the “furin cleavage Z-score” value (7.5 min) is -0.103 (inactive), the “furin cleavage Z-score” value (15 min) was 0.906 (inactive) and the “furin cleavage Z-score” value (30 min) is -0.71 (inactive).

With CASRIRIERVAGNASASA [FS-1087], the “furin cleavage Z-score” value reads like this: (7.5 min) 0.306 (inactive); (15 min) 3.11; (30 min) 2.24.

In the case of CAARQRTRRHAGNASASA [FS-1112], the “furin cleavage Z-score” value (7.5 min) is 11.1 (active), the “furin cleavage Z-score” value (15 min) was 12.6 (active) and the “furin cleavage Z-score” value (30 min) is 10 (active).

As to CAEVLCHRPSAGNASASA [HC2345], the “furin cleavage Z-score” value runs as follows: (7.5 min) 1.1; (15 min) -0.279 (inactive); (30 min) 0.507 (inactive).

As for CAMEECSQHDAGNASASA [HC1771], the “furin cleavage Z-score” value by setting is: (7.5 min) -0.304 (inactive); (15 min) 0.175 (inactive); (30 min) 0.222 (inactive).

On to CAAVQTNWQKAGNASASA [HC1035], for which the “furin cleavage Z-score” value (7.5 min) was 0.252 (inactive), the “furin cleavage Z-score” value (15 min) was 0.157 (inactive) and the “furin cleavage Z-score” value (30 min) was -0.0579 (inactive).

Consider CAMYVGGVEHAGNASASA [HC476], for which the “furin cleavage Z-score” value is -0.473 (inactive) (7.5 min), -0.882 (inactive) (15 min) and -0.205 (inactive) (30 min).

Consider CATTPFSGSWAGNASASA [HC46], for which the “furin cleavage Z-score” value was -0.133 (inactive) (7.5 min), -0.615 (inactive) (15 min) and -0.727 (inactive) (30 min).

Turning to CATPPRSKRVAGNASASA [FS-1096], the “furin cleavage Z-score” value was 4.55 (active) (7.5 min), 6.1 (active) (15 min) and 4.13 (active) (30 min).

For CAVVCCSMYYAGNASASA [HC2069], the “furin cleavage Z-score” value is, setting by setting: (7.5 min) -0.54 (inactive); (15 min) -0.258 (inactive); (30 min) -1.53 (inactive).

As to CAYVQMVIIKAGNASASA [HC627], the “furin cleavage Z-score” value was -1.63 (inactive) (7.5 min), -1.94 (inactive) (15 min) and -0.568 (inactive) (30 min).

CAAGTRTIASAGNASASA [HC703]: the “furin cleavage Z-score” value is 0.83 (inactive) (7.5 min), 0.675 (inactive) (15 min) and 0.11 (inactive) (30 min).

For the sequence CAKQFRALRSAGNASASA [FS-1595], the “furin cleavage Z-score” value reads like this: (7.5 min) 4.54 (active); (15 min) 5.86 (active); (30 min) 4.56 (active).

Turning to CAAGRRALRSAGNASASA [FS-1182], the “furin cleavage Z-score” value (7.5 min) is 4.32 (active), the “furin cleavage Z-score” value (15 min) was 4.3 (active) and the “furin cleavage Z-score” value (30 min) turned out to be 3.06.

For the sequence CAQLVRALRSAGNASASA [FS-848], the “furin cleavage Z-score” value reads like this: (7.5 min) 7.22 (active); (15 min) 7.99 (active); (30 min) 7.1 (active).

CAKNGRPLRSAGNASASA [FS-341]: the “furin cleavage Z-score” value (7.5 min) is 0.926 (inactive), the “furin cleavage Z-score” value (15 min) came out at 2.59 and the “furin cleavage Z-score” value (30 min) is 0.891 (inactive).

Regarding CAGCPERLASAGNASASA [HC386], the “furin cleavage Z-score” value is 1.74 (7.5 min), 0.605 (inactive) (15 min) and -0.259 (inactive) (30 min).

Turning to CAREARAVIFAGNASASA [FS-3186], the “furin cleavage Z-score” value (7.5 min) was -0.327 (inactive), the “furin cleavage Z-score” value (15 min) is -0.0656 (inactive) and the “furin cleavage Z-score” value (30 min) came to 2.23.

Consider CASRLRFDRFAGNASASA [FS-505], for which the “furin cleavage Z-score” value by setting is: (7.5 min) -0.495 (inactive); (15 min) 0.902 (inactive); (30 min) -0.181 (inactive).

Take CAVYARVSRFAGNASASA [FS-517]: the “furin cleavage Z-score” value runs as follows: (7.5 min) 0.958 (inactive); (15 min) 0.514 (inactive); (30 min) 2.26.

Turning to CAVRARFVRFAGNASASA [FS-1433], the “furin cleavage Z-score” value is 9.46 (active) (7.5 min), 9.43 (active) (15 min) and 8.99 (active) (30 min).

In the case of CALRIRNVRFAGNASASA [FS-1465], the “furin cleavage Z-score” value reads like this: (7.5 min) 2.76; (15 min) 6.35 (active); (30 min) 7.62 (active).

For CAVYVRVSRFAGNASASA [FS-518], the “furin cleavage Z-score” value runs as follows: (7.5 min) 3.44; (15 min) 4.83 (active); (30 min) 6.25 (active).

In the case of CAVRCCSMSYAGNASASA [HC2013], the “furin cleavage Z-score” value is, setting by setting: (7.5 min) 0.204 (inactive); (15 min) -0.014 (inactive); (30 min) 0.753 (inactive).

For the sequence CAALEVVTSTAGNASASA [HC2263], the “furin cleavage Z-score” value is 0.411 (inactive) (7.5 min), -0.918 (inactive) (15 min) and -0.927 (inactive) (30 min).

For the sequence CADSDAESYSAGNASASA [HC1350], the “furin cleavage Z-score” value (7.5 min) was -0.915 (inactive), the “furin cleavage Z-score” value (15 min) is -2 (inactive) and the “furin cleavage Z-score” value (30 min) is -1.07 (inactive).

For CAHTPCSAHLAGNASASA [HC2475], the “furin cleavage Z-score” value reads like this: (7.5 min) -0.788 (inactive); (15 min) -1.31 (inactive); (30 min) -0.643 (inactive).

Take CAAQKRSVGSAGNASASA [FS-2626]: the “furin cleavage Z-score” value by setting is: (7.5 min) 0.58 (inactive); (15 min) 0.683 (inactive); (30 min) -0.853 (inactive).

With CARPARLVPAAGNASASA [FS-2398], the “furin cleavage Z-score” value by setting is: (7.5 min) -0.162 (inactive); (15 min) -1.02 (inactive); (30 min) -0.581 (inactive).

With CARPARSVSKAGNASASA [FS-2498], the “furin cleavage Z-score” value is 4.36 (active) (7.5 min), 6.03 (active) (15 min) and 6.77 (active) (30 min).

On to CARPARSVGSAGNASASA [FS-2736], for which the “furin cleavage Z-score” value is, setting by setting: (7.5 min) 6.91 (active); (15 min) 7.69 (active); (30 min) 6.7 (active).

Regarding CARPARSGGPAGNASASA [FS-2735], the “furin cleavage Z-score” value reads like this: (7.5 min) -0.759 (inactive); (15 min) -1.01 (inactive); (30 min) -0.741 (inactive).

Consider CAEMKRKKRVAGNASASA [FS-1521], for which the “furin cleavage Z-score” value is 6.73 (active) (7.5 min), 7.44 (active) (15 min) and 8.54 (active) (30 min).

Consider CAWNKRKKRQAGNASASA [FS-968], for which the “furin cleavage Z-score” value was 13.9 (active) (7.5 min), 14.4 (active) (15 min) and 10.5 (active) (30 min).

With CATHSRKKRQAGNASASA [FS-201], the “furin cleavage Z-score” value (7.5 min) is 8.08 (active), the “furin cleavage Z-score” value (15 min) was 7.91 (active) and the “furin cleavage Z-score” value (30 min) is 8.14 (active).

For the sequence CAKKHKKKRVAGNASASA [FS-1538], the “furin cleavage Z-score” value runs as follows: (7.5 min) -1.41 (inactive); (15 min) -0.885 (inactive); (30 min) 0.391 (inactive).

These data come from the supplement of paper PMC3545927.
